# In PubChem BioAssay (EPA / NIEHS):
# Activity calls are given as the source filed them. Rule for the calls: active = hit-call score of the fitted dose curve at least 0.9, where 1 is the maximum; inactive = score below 0.9.
# Read-out: Insulin Like Growth Factor 1 (IGF1), IGF1 (gene 3479)
# Assay: LTEA_HepaRG_IGF1: Life Technologies and Expression Analysis (LTEA) Assay for Insulin Like Growth Factor 1 (IGF1) using HepaRG (AID 2283506)
# Settings: mRNA level, 48 h; actives raise or lower the signal
# How it was run: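 Differentiated HepaRG cells in serum-free induction medium, exposed 48 h in duplicate to 8 half-log concentrations up to 100 uM in 0.5% DMSO. IGF1 mRNA by Fluidigm qRT-PCR, normalised to ACTB, GAPDH and POLR2A.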
SMILES,AC50,outcome
CC[C@H](c1ccc(O)cc1)[C@@H](CC)c1ccc(O)cc1,86.3 µM (active),–
NC(=O)N1C(=O)C(C(=O)c2cc(Cl)cs2)c2cc(F)c(Cl)cc21 (configuration not stated),24.8 µM (active),–
CN1CCC[C@H]1c1cccnc1,–,inactive
C#C[C@]1(O)CC[C@H]2[C@@H]3CCC4=CC(=O)CC[C@@H]4[C@H]3CC[C@@]21C,–,inactive
COc1ccc([N+](=O)[O-])cc1N,–,inactive
CCCCCCCCCCCCN1CCCC1=O,–,inactive
O=C(OCCOCCOC(=O)c1ccccc1)c1ccccc1,–,inactive
Oc1cccc(O)c1,–,inactive
CCCCCCCCOC(=O)CCCCCCCCC(=O)OCCCCCCCC,–,inactive
COCC(C)O (configuration not stated),–,inactive
OC1CCC(C2CCCCC2)CC1 (configuration not stated),–,inactive
O=C(O)c1ccccc1C(c1ccc(O)cc1)c1ccc(O)cc1,–,inactive
CCCCCCCCCCCCc1ccccc1S(=O)(=O)O,38.9 µM (active),–
NC(=O)N(O)[C@@H]1C=C[C@H](Oc2cccc(Oc3ccc(F)cc3)c2)C1,37.9 µM (active),–
C=C(C)C(=O)OCCC(F)(F)C(F)(F)C(F)(F)C(F)(F)C(F)(F)C(F)(F)F,–,inactive
c1ccc2c(c1)Cc1ccccc1-2,–,inactive
COCC(C)OCC(C)O (configuration not stated),–,inactive
N#C[C@@H]1CC(F)(F)CN1C(=O)CNC1CC2CCC(C1)N2c1ncccn1 (some centres not stated),–,inactive
CCCOC(=O)c1ccc(O)cc1,–,inactive
CCCCC(CC)COC(=O)CCCCC(=O)OCC(CC)CCCC (configuration not stated),–,inactive
O=C(O)Cc1cc(I)c(Oc2cc(I)c(O)c(I)c2)c(I)c1,–,inactive
CCCCOCCO,–,inactive
